Shown are actives, neighbours in structure and some others; about 6.3% of the full set was active somewhere.
ATXN2 expr inh = ATXN2 expression inhibition | Potency, µM (highest dose often 57 µM), hits mostly inhibitors | AID 1745845 | HEK-293 ATXN2-luciferase reporter, luminescence, 24 h | 360,000 compounds, 0.72% hits; note: nearly all actives have a fitted effect of over 55% in size
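ATXN2-luciferase reporter cells (luciferase flanked by upstream and downstream ATXN2 gene portions) were treated 24 h at 37 °C with compounds at up to 57 uM. SteadyGlo luminescence gave expression; GF-AFC fluorescence gave viability.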
HepG2 tox = HepG2 cytotoxicity, counter-screen for TGF-b inhibitors. AID 588856. HepG2 CAGA-GFP viability, ATP luminescence, 18 h. Potency, µM (series often up to 46.1 µM), most hits filed as cytotoxic. 410,000 compounds, 0.76% hits
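HepG2 CAGA-GFP cells (1000/well, DMEM with 1% FBS) received compound, then TGF-beta at 500 pg/mL final, and were incubated 18 hours at 37 degrees C. Viability was read by CellTiter-Glo luminescence. Media-only wells were set as complete cell-killing and DMSO as no toxicity.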
RORgamma inh = blocks mouse ROR gamma transcriptional activity | P51450 | Drosophila S2 Gal4-RORgamma UAS-luciferase reporter, 20 h | Potency, µM (doses to about 53.6 µM), usual class: inhibitors | 310,000 compounds, 5.4% hits | AID 2551; note: nearly all actives have a fitted effect of over 60% in size
Target sequence (P51450 whole entry, looked up, the tested form may be a part): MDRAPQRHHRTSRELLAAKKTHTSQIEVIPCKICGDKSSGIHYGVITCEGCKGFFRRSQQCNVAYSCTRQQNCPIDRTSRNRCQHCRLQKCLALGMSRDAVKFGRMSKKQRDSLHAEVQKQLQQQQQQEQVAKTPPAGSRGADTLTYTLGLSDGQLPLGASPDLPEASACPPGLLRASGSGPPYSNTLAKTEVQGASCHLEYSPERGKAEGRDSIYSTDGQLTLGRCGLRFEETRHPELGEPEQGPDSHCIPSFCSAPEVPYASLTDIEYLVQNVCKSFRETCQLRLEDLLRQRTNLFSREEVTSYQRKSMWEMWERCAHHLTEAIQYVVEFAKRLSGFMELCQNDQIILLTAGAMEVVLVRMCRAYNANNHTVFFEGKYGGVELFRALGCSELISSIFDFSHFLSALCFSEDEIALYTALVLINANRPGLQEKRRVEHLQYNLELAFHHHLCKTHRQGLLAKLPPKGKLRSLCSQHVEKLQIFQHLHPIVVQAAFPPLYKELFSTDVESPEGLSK
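Using a luciferase readout, inhibitors were identified by reduced reporter activity in Drosophila cells coexpressing a copper-inducible Gal4–ROR gamma fusion and UAS-driven Photinus luciferase, incubated 20 hr after 700 uM copper sulfate.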
ATXN viability = cell viability loss in ATXN counter-screen; AID 651635; Potency, µM (titrated, usually from 56.7 µM), usual class: cytotoxic; S2 cells (HEK-293 line with an ATXN2-luciferase reporter) viability, CellTiter-Fluor protease fluorescence, 24 h; 400,000 compounds, 0.49% hits; note: nearly all actives have a fitted effect of over 40% in size
Gal4-VP16 FLuc = counter-screen for ROR gamma inhibitors: Gal4-VP16 reporter; Drosophila S2 Gal4-VP16 UAS-luciferase, luminescence, 20 h; Potency, µM (top dose mostly 53.6 µM), actives largely listed as inhibitors; 310,000 compounds, 3.5% hits;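 note: Gal4-VP16 expression switched on by copper sulfate through the metallothionein promoter; nearly all actives have a fitted effect of over 50% in size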
TGFb inhibitor = blocks TGF-b signaling; HepG2 CAGA-GFP TGF-b/SMAD3 reporter, GFP fluorescence, 18 h; TGF-beta stimulated, 500 pg/mL final; Potency, µM (top dose mostly 46.1 µM), actives largely listed as inhibitors; 410,000 compounds, 1.2% hits; AID 588855; note: nearly all actives have a fitted effect of over 65% in size
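TGF-beta reporter screen: HEPG2 CAGA-GFP, 1% FBS, 500 pg/mL TGF-beta final, 18 h; per-cell GFP summed per well; curves fitted and categorized by class.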
Each line names hits and unclear results; the compound was inactive in the other large screens. Calls come from the whole dose curve; as a rule, active = well fitted curve in the direction sought with a large enough effect; inconclusive = small, poorly fitted or top-dose-only effect, or another doubt; inactive = no such curve, though single readings can be large; an effect the other way counts as inactive or inconclusive.

CC(=O)N(C)c1ccc(NC(=S)Nc2cccc3ccccc23)cc1	RORgamma inh inconclusive, Gal4-VP16 FLuc inconclusive
COc1cc2c(NC3CCN(C(C)C)CC3)nc(N3CCCN(C)CC3)nc2cc1OCCCN1CCCC1	TGFb inhibitor inconclusive (no result: ATXN2 expr inh, RORgamma inh, ATXN viability, Gal4-VP16 FLuc)
CC1C/C(=C/c2ccco2)C(=O)/C(=C/c2ccco2)C1 (configuration not stated)	none (no result: ATXN2 expr inh, HepG2 tox, ATXN viability, TGFb inhibitor)
CCCc1ccc(OCC(=O)N2CCN(C(=O)COc3ccc(CCC)cc3OC)CC2)c(OC)c1	none (no result: HepG2 tox, RORgamma inh, Gal4-VP16 FLuc, TGFb inhibitor)
O=C1N[C@@H](Cc2ccccc2)COC(=O)[C@@H](Cc2ccc(F)cc2)CC/C=C/C[C@H]1CC(=O)N(CCO)Cc1ccccc1	ATXN2 expr inh inconclusive, ATXN viability 22µM, TGFb inhibitor inconclusive (no result: RORgamma inh, Gal4-VP16 FLuc)
CCCN1CCN(c2ncnc3sc(C(=O)Nc4ccc(OC(F)(F)F)cc4)c(C)c23)CC1	TGFb inhibitor 22µM (no result: ATXN2 expr inh, RORgamma inh, ATXN viability, Gal4-VP16 FLuc)
Cc1ccc(NC(=O)CN(C)S(=O)(=O)c2cccc3nsnc23)c(C)c1	none (no result: RORgamma inh, Gal4-VP16 FLuc)
O=C(Nc1cccc(F)c1)N1CC[C@@]2(CCCN(C(=O)c3ccncc3)C2)C1	none (no result: ATXN2 expr inh, HepG2 tox, ATXN viability, TGFb inhibitor)
CS(=O)(=O)N1CCN(Cc2cc3nc(-c4cccc5[nH]ncc45)nc(N4CCOCC4)c3s2)CC1	ATXN2 expr inh inconclusive (no result: RORgamma inh, ATXN viability, Gal4-VP16 FLuc)
CCn1c(CCn2c3ccccc3c3ccccc32)n[nH]c1=S	RORgamma inh 5.6µM, Gal4-VP16 FLuc 6.3µM
COC(CNC(=O)c1c[nH]c2ccc(S(=O)(=O)N3CCC4(CC3)OCCO4)cc2c1=O)OC	TGFb inhibitor 3.55µM
Cc1cc(C)n(-c2nc(NCC(C)O)c3c4c(sc3n2)COC(C)(C)C4)n1 (configuration not stated)	RORgamma inh 3.2µM, Gal4-VP16 FLuc 10µM
Cc1c(C(=O)Nc2nccs2)sc2nc(-c3cccs3)cc(C(F)(F)F)c12	ATXN2 expr inh 25µM, RORgamma inh 0.79µM, ATXN viability inconclusive, Gal4-VP16 FLuc 3.2µM
O=C(c1ccncc1)N1CCC2(CCCN(c3ncccn3)C2)CC1	none (no result: ATXN2 expr inh, HepG2 tox, ATXN viability, TGFb inhibitor)
O=C(/C=C/c1ccco1)NC(=S)Nc1ccccn1	RORgamma inh 10µM, Gal4-VP16 FLuc inconclusive
OC1CCN(C(=S)Nc2ccc(Nc3ccccc3)cc2)CC1	none
Cc1ccc(NC(=O)c2cc(C)n(-c3cccc(C)c3)c2C)cc1	none
COC1=C2C[C@H](C)C[C@H](OC)[C@H](O)[C@@H](C)/C=C(/C)[C@H](OC(N)=O)[C@@H](OC)/C=C\C=C(\C)C(=O)NC(=CC1=O)C2=O	none (no result: ATXN2 expr inh, HepG2 tox, ATXN viability, TGFb inhibitor)
CCCCN(Cc1cc2cc(C)ccc2[nH]c1=O)C(=O)c1cccc(Cl)c1	TGFb inhibitor inconclusive (no result: RORgamma inh, Gal4-VP16 FLuc)
N#Cc1ccc(/C=C\c2nccc3c2[nH]c2ccccc23)cc1	ATXN2 expr inh inconclusive, RORgamma inh 0.45µM, Gal4-VP16 FLuc 2.2µM, TGFb inhibitor inconclusive (no result: ATXN viability)
Cc1cc(NCCCn2ccnc2)n2nc(C)c(-c3ccccc3)c2n1	none
CCc1ccc(/C(C)=N/NC(=O)c2ccccn2)cc1	RORgamma inh inconclusive
CCOc1cc(C2C(C#N)=C(N)SC(N)=C2C#N)ccc1OCCN1CCOCC1	RORgamma inh inconclusive
Cn1c(SCC(=O)N2CCCc3ccccc32)ncc(C(=O)Nc2ccc(Cl)cc2)c1=O	none (no result: ATXN2 expr inh, RORgamma inh, ATXN viability, Gal4-VP16 FLuc)
C/C(=N\NC(=O)c1ccccc1O)c1ccc(Br)s1	RORgamma inh 2µM, Gal4-VP16 FLuc 2µM, TGFb inhibitor inconclusive
COc1ccccc1C(c1c(N)n(C)c(=O)n(C)c1=O)C(C)[N+](=O)[O-] (configuration not stated)	none
O=[N+]([O-])c1cccc(/C=C/C=N/Nc2nc(N3CCCCC3)nc(N3CCCCC3)n2)c1	RORgamma inh 7.94µM
COc1cccc(OC)c1OCCCCCc1c(C)n[nH]c1C	RORgamma inh inconclusive, ATXN viability inconclusive
O=C(Nc1cccnc1)c1cc2c(ccc3ccccc32)o1	RORgamma inh 1.4µM, Gal4-VP16 FLuc inconclusive
N#Cc1ccccc1NC(=O)C1CCCO1 (configuration not stated)	none (no result: ATXN2 expr inh, RORgamma inh, Gal4-VP16 FLuc)
COc1ccccc1C(=O)NCCc1csc(-c2ccc(C(F)(F)F)cc2)n1	TGFb inhibitor 8.9µM (no result: ATXN2 expr inh, RORgamma inh, ATXN viability, Gal4-VP16 FLuc)
OC(Cc1ccc2ccccc2n1)c1c(Cl)cccc1Cl (configuration not stated)	none (no result: ATXN2 expr inh, RORgamma inh, ATXN viability, Gal4-VP16 FLuc)
Cc1ccc(OCCNS(=O)(=O)c2ccc(N3CCCC3=O)cc2)cc1	RORgamma inh inconclusive, Gal4-VP16 FLuc 12.6µM, TGFb inhibitor inconclusive
COc1ccc(Cl)cc1NC(=S)NCCc1ccc(F)cc1	RORgamma inh 14.1µM, Gal4-VP16 FLuc 17.8µM
Cc1ccc2[nH]c(CSc3ccccc3)cc(=O)c2c1	ATXN viability inconclusive
COc1cc(OC)cc(-c2nnc(NC(=O)Cc3ccc(F)cc3)o2)c1	RORgamma inh 0.71µM, Gal4-VP16 FLuc 0.63µM
COc1ccc(-c2nn(-c3ccccc3)cc2/C=N/NC(N)=S)cc1OC	RORgamma inh 1.12µM, ATXN viability inconclusive, Gal4-VP16 FLuc 1µM
COc1ccc(NC(=O)c2cncc(Br)c2)cc1S(N)(=O)=O	RORgamma inh 11µM, TGFb inhibitor inconclusive

Assay outcomes as filed in PubChem.
